Bioassay records deposited in PubChem BioAssay by National Center for Advancing Translational Sciences (NCATS).
In the library only some 10% were active in any assay of this set; here they are far more common.
HEK cytotox – HEK 293 cell cytotoxicity. HEK 293 viability, ATP luminescence (CellTiter-Glo), 48-72 h. Potency, µM (top dose mostly 115 µM), without a hit: at the highest dose activity change, negative = cytotoxicity, actives largely listed as inhibitors. 94,000 tested, 6.6% active. AID 1345083; also: % is scaled to controls: 0 for no effect and ±100 for the full control effect; nearly all actives have a fitted effect of over 60% in size
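Cytotoxicity was scored by loss of ATP-coupled luminescence (CellTiter-Glo) in HEK 293 cells. Compound treatment ran 48 or 72 hr at 37 degree Celsius, 5% CO2, 95% humidity.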
FLuc inh – blocks purified firefly luciferase enzyme activity. P08659. purified P. pyralis luciferase, luminescence, biochemical. Potency, µM (top dose mostly 115 µM), most hits filed as inhibitors. 76,000 tested, 2.5% active. AID 1347043; also: % is scaled to controls: 0 for no effect and ±100 for the full control effect; nearly all actives have a fitted effect of over 65% in size
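FLuc 10nM, D-luciferin 10uM, ATP 10uM, Mg acetate 10mM, Tris acetate pH 7.5, Tween/BSA; cpd qHTS; enzyme added last; CCD luminescence.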
NPR1 antag – human Npr1 receptor antagonism; Potency, µM (top dose mostly 46.3 µM), for the others: at the highest dose activity change, negative = inhibition, usual class: inhibitors; P16066; 76,000 tested, 1.6% active; HEK293 hNpr1 GloSensor cGMP, ANP-stimulated luminescence; calls by dose curve; also: % is scaled to controls: 0 for no effect and ±100 for the full control effect; nearly all actives have a fitted effect of over 60% in size
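Compound pre-incubated 30 min at room temperature on GloSensor-loaded HEK293 cells stably carrying hNpr1 and the pGS-40F cGMP biosensor. Stimulation uses hNppA at 0.1 nM final; luminescence is taken at baseline and 20 min post-agonist.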
GPT2 inh – blocks human glutamate pyruvate transaminase 2; Q8TD30; Recombinant GPT2, coupled pyruvate oxidase/HRP Amplex Red fluorescence; Potency, µM (titrated, usually from 57.7 µM), for the others: top-dose activity change, negative = inhibition, most hits filed as inhibitors; 100,000 tested, 0.25% active; AID 1671188; also: % is scaled to controls: 0 for no effect and ±100 for the full control effect; nearly all actives have a fitted effect of over 60% in size
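GPT2 10ng/uL, a-KG 250uM, L-Ala 2mM, HEPES pH7.5 + 0.0001% Tween; 30 min RT. Then Amplex mix (PO/HRP/ThPP), 30 min RT dark, fluorescence. AOA 50uM used as positive control.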
3T3 cytotox – cytotoxic compounds in NIH 3T3 cells | 94,000 tested, 4.3% active | AID 1345082 | NIH 3T3 viability, CellTiter-Glo ATP luminescence, 48-72 h | Potency, µM (doses to about 96.7 µM), without a hit: at the highest dose activity change, negative = cytotoxicity, hits mostly inhibitors; also: % is scaled to controls: 0 for no effect and ±100 for the full control effect; nearly all actives have a fitted effect of over 55% in size
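First NIH 3T3 cells are plated at 400 cells/well; next compound is pinned in; then plates incubate 48 or 72 hr at 37 °C; finally CellTiter-Glo is added and luminescence read after 10 min.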
Npr1 antag conf – hNpr1 antagonism, confirmation assay. shares compounds with NPR1 antag. AID 1347044. 1,400 tested, 76% active. HEK293 hNpr1 cGMP GloSensor luminescence, ANP-stimulated. Potency, µM (highest dose often 57.6 µM), inactives show at the highest dose activity change, negative = inhibition, actives largely listed as inhibitors; calls by dose curve; also: nearly all actives have a fitted effect of over 70% in size
Npr2 selectivity – selectivity test of Npr1 antagonists against human Npr2 | shares compounds with NPR1 antag | 1,400 tested, 67% active | AID 1347046 | HEK293 hNpr2 GloSensor cGMP luminescence, CNP-stimulated | Potency, µM (top dose mostly 57.6 µM), inactives show top-dose activity change, negative = inhibition, most hits filed as inhibitors; calls by dose curve; also: nearly all actives have a fitted effect of over 70% in size
Target sequence (P20594 whole entry, looked up): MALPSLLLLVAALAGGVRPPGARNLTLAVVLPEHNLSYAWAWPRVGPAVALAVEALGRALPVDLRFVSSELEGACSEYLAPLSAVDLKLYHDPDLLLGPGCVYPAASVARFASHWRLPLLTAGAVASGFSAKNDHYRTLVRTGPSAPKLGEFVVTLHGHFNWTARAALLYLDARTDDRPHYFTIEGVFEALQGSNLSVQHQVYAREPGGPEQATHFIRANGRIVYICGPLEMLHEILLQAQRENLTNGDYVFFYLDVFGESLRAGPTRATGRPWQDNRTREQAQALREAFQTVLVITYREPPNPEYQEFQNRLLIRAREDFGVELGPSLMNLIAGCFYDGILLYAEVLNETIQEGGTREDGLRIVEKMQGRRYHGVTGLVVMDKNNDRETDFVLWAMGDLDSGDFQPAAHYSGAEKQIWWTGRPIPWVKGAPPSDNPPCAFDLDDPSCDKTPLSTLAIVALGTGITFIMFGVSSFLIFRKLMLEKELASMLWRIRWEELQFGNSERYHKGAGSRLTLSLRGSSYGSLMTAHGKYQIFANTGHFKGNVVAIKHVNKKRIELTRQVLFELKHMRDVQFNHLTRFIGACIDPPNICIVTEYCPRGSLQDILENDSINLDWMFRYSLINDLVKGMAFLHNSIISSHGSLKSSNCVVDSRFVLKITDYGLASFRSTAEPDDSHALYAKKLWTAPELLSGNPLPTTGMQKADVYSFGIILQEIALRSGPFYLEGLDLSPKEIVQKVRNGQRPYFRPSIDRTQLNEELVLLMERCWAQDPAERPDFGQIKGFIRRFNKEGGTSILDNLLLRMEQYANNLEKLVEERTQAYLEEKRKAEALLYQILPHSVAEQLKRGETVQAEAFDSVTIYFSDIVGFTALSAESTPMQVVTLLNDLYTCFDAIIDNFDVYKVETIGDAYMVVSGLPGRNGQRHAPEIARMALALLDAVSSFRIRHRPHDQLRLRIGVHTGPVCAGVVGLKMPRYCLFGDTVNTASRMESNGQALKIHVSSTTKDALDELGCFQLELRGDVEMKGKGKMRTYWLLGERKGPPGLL
FLuc inh counter – counter-screen for Npr1 antagonists: firefly luciferase inhibitors | AID 1347047 | shares compounds with NPR1 antag | Potency, µM (titrated, usually from 57.6 µM), for the others: top-dose activity change, negative = inhibition, hits mostly inhibitors | 1,400 tested, 0.7% active | purified FLuc enzyme, luminescence, Km substrate; also: series mostly up to about 58 µM; 0% is about no effect
GloSensor cGMP – counter-screen for Npr1 antagonists: GloSensor control cell line. HEK293 GloSensor cGMP, SNP-stimulated, luminescence. 1,400 tested, 69% active. shares compounds with NPR1 antag. AID 1347051. Potency, µM (titrated, usually from 57.6 µM), inactives show at the highest dose activity change, negative = inhibition, most hits filed as inhibitors; calls by dose curve; also: % is scaled to controls: 0 for no effect and ±100 for the full control effect; nearly all actives have a fitted effect of over 70% in size
* hit, by the source's call; i = inactive; u = inconclusive; x = no result shown; [ ] = remark or other dose. Unless noted, calls follow the shape of the dose curve; as a rule, active = well fitted curve in the direction sought with a large enough effect; inconclusive = small, poorly fitted or top-dose-only effect, or another doubt; inactive = no such curve, though single readings can be large; an effect the other way counts as inactive or inconclusive. Potency is read from the fitted curve at half-maximal effect.

SMILES	HEK cytotox	FLuc inh	NPR1 antag	GPT2 inh	3T3 cytotox	Npr1 antag conf	Npr2 selectivity	FLuc inh counter	GloSensor cGMP
O=C(Cc1ccc(F)cc1)N1CC2CC(C1)[C@H]1CCCC(=O)N1C2 (some centres undefined)	9%	i	1%	u	i	x	x	x	x
CNC(=O)CCn1ncc2cc(OCc3ccccc3-c3ccccc3Cl)ccc21	u	i	-14%[70.6 µM]	i	u	x	x	x	x
COc1cccc(C(=O)N2CCC3(CC2)CC(OCC2CC2)CCO3)c1 (centres undefined)	2%	i	8%	-11%	-13%	x	x	x	x
COc1cccc(C(=O)N2CCCN(c3cc(-c4ccc(Cl)cc4)[nH]n3)CC2)c1OC	u	i	11µM*	u	u	19µM*	17µM*	5%	15µM*
O=C(c1ccc(C(F)(F)F)cc1)N1CCC(C(=O)N2CCC(N3CCOCC3=O)CC2)CC1	u	x	x	i	-23%	x	x	x	x
CCN(Cc1noc(C2CCC2)n1)C(=O)C(C)Oc1ccc2ccccc2c1 (centres undefined)	35µM*	i	11µM*	-8%	-27%	19µM*	22µM*	-1%	14µM*
O=C(N[C@H](c1ccccn1)C1CC(O)C1)C1(c2ccc(Cl)cc2)CCC1 (some centres undefined)	u	i	u	-3%[11.5 µM]	-19%	u	19µM*	1%	1%
COc1ccc(-c2noc(CC3CCN(C(=O)COc4cccc(C)c4)CC3)n2)cc1	u	i	16µM*	i	u	22µM*	24µM*	5%	24µM*
CC1=C(C(=O)OC(C)C)C(c2ccccc2Cl)N2C(CC(=O)NCC3CC3)=CSC2=N1 (centres undefined)	u	i	11µM*	-7%	u	u	22µM*	6%	u
Cc1ccc(CNC(=O)c2ccc3c(c2)CN(Cc2ccncc2F)CCO3)cc1	u	i	u	-8%	u	x	x	x	x
COc1ccc(-c2noc(CC3CCN(C(=O)c4ccc(OC)nc4)CC3)n2)cc1	u	i	7.1µM*	3%	u	5.4µM*	6.1µM*	1%	5.4µM*
COc1ccccc1C(=O)N1CCN(C(=O)c2nnn3c2COC(c2ccc(C)cc2)C3)CC1 (centres undefined)	u	i	u	u	u	u	-28%	1%	u
COc1ccc(S(=O)(=O)N2CCc3c(C(=O)Nc4cccc(C)c4)cccc32)cc1	18µM*	i	u	4%	u	u	u	-11%	u
Cc1cc(CNC(=O)c2ccc3c(c2)n(CC2CC2)c(=O)n3C2CCCCC2)on1	-22%	i	5.6µM*	-5%	u	14µM*	4.8µM*	-2%	-6%
COc1ccc(OC)c(CN2CCCn3nc(C)c(-c4ccccc4C(C)C)c32)c1	63µM*	i	-27%[70.6 µM]	i	35µM*	40µM*	40µM*	2%[86.2 µM]	u
COc1ccc(C(=O)NC2CCN(c3cc(-c4ccc(F)cc4)[nH]n3)CC2)c(C)c1	u	i	0%	i	u	u	u	2%	-20%
O=C(c1ccc2nc(-c3ccc(F)cc3)cn2c1)N1CCC(F)CC1	u	i	-10%	3%	-26%	x	x	x	x
O=C(Oc1ccccc1)N1CCC(Oc2cnc3c(ccn3-c3cncnc3)c2)CC1	56µM*	i	35µM*	i	u	40µM*	40µM*	4%[86.2 µM]	40µM*
COc1ccc(-c2cc(C[C@@H]3CC[C@H](O)[C@@H](CNC(=O)NCc4ccccc4)O3)no2)cc1	u	i	-18%	-4%	u	x	x	x	x
O=C(NCCC1=CCCCC1)c1c(OCC2CC2)cc(=O)n2c1CCOCC2	i	x	x	3%	-12%	x	x	x	x
CCC1=C(C(=O)OC)C(c2ccccc2F)N2C(CC(=O)N3CCCC3)=CSC2=N1 (centres undefined)	-17%	i	u	i	-26%	-29%	u	3%	u
COc1ccc(-c2noc(-c3cccn3CC(=O)Nc3cc(C)c(Cl)cc3OC)n2)cc1F	10%	i	-14%	i	-8%	x	x	x	x
Oc1cc(-c2cccc(Cl)c2)cc2c1OCCN(Cc1noc(C3CC3)n1)C2	u	i	-3%	u	u	x	x	x	x
CCCN(CC1CCOC1)C(=O)Nc1ccc(CC)cc1 (centres undefined)	-2%	i	-4%	i	-25%	x	x	x	x
CC(C)Oc1ccc(CNC(=O)c2cc3n(n2)CC(c2ccc(Cl)cc2)OC3)cc1 (centres undefined)	u	i	u	u	u	u	-22%	2%	-25%
Cc1ccccc1S(=O)(=O)N1CCC(c2noc(-c3ccccn3)n2)C1 (centres undefined)	-10%	i	1%	i	-14%	x	x	x	x
O=C(Nc1ccc(F)cc1)c1ccc2nc(-c3cccnc3Cl)oc2c1	u	x	x	-7%[88.5 µM]	u	x	x	x	x
C[S+](=O)([O-])CCn1ncc2cc(OCC3CCN(C(=O)c4cccc(F)c4F)CC3)ccc21	u	i	-3%	0%	-19%	x	x	x	x
COc1ccc(CNC(=O)c2ccc(Cn3ccn4nc5c(c4c3=O)CCCC5)cc2)cc1OC	22µM*	i	11µM*	i	u	27µM*	24µM*	0%	24µM*
Cc1cc(=O)n(CC(=O)Nc2ccc(F)c(Cl)c2)c(N(C)Cc2ccccc2)n1	-2%	i	11µM*	i	i	24µM*	u	-1%	22µM*
